From PubChem BioAssay (Tox21)
Inconclusive results are not listed. The source made the active and inactive calls. Unless noted, calls come from the whole dose curve; as a rule, active = well fitted curve in the direction sought with a large enough effect in the repeat runs; inconclusive = weak or mixed curves; inactive = flat fitted curve, though single readings scatter.

Experiments:
[1] = qHTS assay to test for compound auto fluorescence at 535 nm (green) in HEK293 cells (AID 720680)
[2] = qHTS assay to test for compound auto fluorescence at 460 nm (blue) in HEK293 cell free culture (AID 720681)
Outline: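 Blue fluorescence (Ex 405/Em 460 nm, triamterene-equivalent) was read immediately after pin transfer of compound or DMSO into medium (DMEM, 10% FBS) without cells.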

[3] = qHTS assay to test for compound auto fluorescence at 535 nm (green) in HEK293 cell free culture (AID 720682)
Outline: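 Green-channel intensity (Ex/Em 485/535 nm) was recorded from compound-treated wells containing only DMEM with 10% FBS. Fluorescein provided the equivalency standard.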

[4] = qHTS assay to test for compound auto fluorescence at 590 nm (red) in HEK293 cell free culture (AID 720683)
Outline: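 Red-channel autofluorescence of compounds in culture medium (DMEM, 10% FBS), no cells, measured at 540/590 nm. Rose Bengal sodium is the reference fluorophore for equivalence.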

[5] = qHTS assay to test for compound auto fluorescence at 590 nm (red) in HepG2 cell free culture (AID 720684)
Outline: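 Cell-free; medium MEM + 10% FBS; compound or DMSO added by pintool; read Ex 540/Em 590 nm; Rose Bengal sodium as red reference fluorophore.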

[6] = qHTS assay to test for compound auto fluorescence at 460 nm (blue) in HepG2 cell free culture (AID 720685)
Outline: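 Cell-free plates of MEM plus 10% FBS received 23 nL compound or DMSO vehicle; blue-channel (405/460 nm) intensity scored against triamterene as reference fluorophore.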

[7] = qHTS assay to test for compound auto fluorescence at 535 nm (green) in HepG2 cell free culture (AID 720686)
[8] = qHTS assay to test for compound auto fluorescence at 460 nm (blue) in HepG2 cells (AID 720687)
Outline: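 Blue-channel autofluorescence (Ex/Em 405/460 nm, triamterene-equivalent) was measured after 1 hr compound exposure at 37 C, 5% CO2. Cells were HepG2, plated overnight at 37 C in MEM plus 10% FBS.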

[9] = molecular target: Glucocorticoid receptor (Homo sapiens) (UniProt P04150); test: qHTS assay to identify small molecule agonists of the glucocorticoid receptor (GR) signaling pathway (AID 720691; active = well fitted activation curve with a large enough effect in the signal ratio in the repeat runs, not every such curve was filed as active; the % refers to the signal ratio)
Outline: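 HeLa GR-bla reporter line; cells pre-incubated 4 h, compound in DMSO 18 h at 37 C; LiveBLAzer B/G FRET substrate 2 h RT; fluorescence intensity read-out.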

Measured: Potency

Sequence of Glucocorticoid receptor (Homo sapiens) (P04150 whole entry, looked up): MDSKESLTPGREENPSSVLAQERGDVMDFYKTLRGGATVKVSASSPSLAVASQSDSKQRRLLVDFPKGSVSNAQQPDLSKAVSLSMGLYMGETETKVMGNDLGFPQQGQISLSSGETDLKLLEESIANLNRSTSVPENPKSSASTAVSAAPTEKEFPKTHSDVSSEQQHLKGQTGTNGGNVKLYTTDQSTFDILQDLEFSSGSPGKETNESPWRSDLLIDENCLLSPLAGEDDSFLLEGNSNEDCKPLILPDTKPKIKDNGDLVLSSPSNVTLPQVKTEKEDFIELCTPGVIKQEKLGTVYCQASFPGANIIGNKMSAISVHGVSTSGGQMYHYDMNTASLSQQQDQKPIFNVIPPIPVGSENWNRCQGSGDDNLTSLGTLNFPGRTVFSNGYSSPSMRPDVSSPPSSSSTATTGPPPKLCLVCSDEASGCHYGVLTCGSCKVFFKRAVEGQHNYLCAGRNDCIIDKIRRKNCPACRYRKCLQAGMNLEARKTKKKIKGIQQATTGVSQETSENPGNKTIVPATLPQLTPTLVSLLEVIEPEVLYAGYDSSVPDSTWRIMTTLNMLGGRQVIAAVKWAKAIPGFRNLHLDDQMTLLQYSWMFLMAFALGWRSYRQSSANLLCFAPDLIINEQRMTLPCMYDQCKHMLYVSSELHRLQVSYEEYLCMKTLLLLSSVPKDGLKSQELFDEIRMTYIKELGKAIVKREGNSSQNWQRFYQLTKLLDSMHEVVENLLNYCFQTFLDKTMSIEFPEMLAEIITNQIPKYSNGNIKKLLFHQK

C[C@@H]1CCN(C(=O)[C@H](CCCN=C(N)N)NS(=O)(=O)c2cccc3c2NC[C@H](C)C3)[C@@H](C(=O)O)C1
not listed: [9]
inactive: all other assays above

CC(=O)c1ccccc1O
not listed: [9]
inactive: all other assays above

CCCCCOC(=O)CCCCC
inactive: all assays above

NC(=O)Nc1ccccc1
inactive: all assays above

CCOc1ccc(C(=O)OCCN(CC)CC)cc1
not listed: [9]
inactive: all other assays above

CCC(C)C1CCCCC1=O (configuration not stated)
not listed: [9]
inactive: all other assays above

O=[N+]([O-])c1ccc(F)cc1F
not listed: [8] | [9]
inactive: all other assays above

C=C1CC[C@H]2C[C@@H]1C2(C)C
not listed: [9]
inactive: all other assays above

FC1(F)C(F)(F)C(F)(F)C2(F)C(F)(F)C(F)(F)C(F)(F)C(F)(F)C2(F)C1(F)F (configuration not stated)
inactive: all assays above

O=S(O)CO
not listed: [9]
inactive: all other assays above

NC(=O)c1cn(Cc2c(F)cccc2F)nn1
not listed: [8] | [9]
inactive: all other assays above

CCn1ccnc1CC1COc2ccccc2O1 (configuration not stated)
inactive: all assays above

COc1cc(C(=O)N2CCCCCCC2)cc(OC)c1OC
not listed: [8] | [9]
inactive: all other assays above

CC(C)(c1ccc(O)cc1)c1ccc(O)cc1
not listed: [9]
inactive: all other assays above

CCCN1CCCC[C@H]1C(=O)Nc1c(C)cccc1C
not listed: [9]
inactive: all other assays above

OC[C@]1(O)OC[C@@H](O)[C@H](O)[C@@H]1O
not listed: [9]
inactive: all other assays above

COc1c(N2C[C@@H]3CCCN[C@@H]3C2)c(F)cc2c(=O)c(C(=O)O)cn(C3CC3)c12
not listed: [9]
inactive: all other assays above

c1ccc(CC2=NCCN2)cc1
not listed: [9]
inactive: all other assays above

O=c1[nH]c(=O)n([C@H]2C[C@H](O)[C@@H](CO)O2)cc1I
not listed: [9]
inactive: all other assays above

Nc1cc(=O)[nH]c(N)n1
not listed: [8] | [9]
inactive: all other assays above

NC(CSCC(=O)O)C(=O)O (configuration not stated)
not listed: [9]
inactive: all other assays above

NCCc1cnc[nH]1
not listed: [9]
inactive: all other assays above

CN(C)CCCN1c2ccccc2CCc2ccc(Cl)cc21
inactive: all assays above

COC(=O)[C@@H](N)Cc1ccc(O)c(O)c1
not listed: [9]
inactive: all other assays above

CCN1CCC[C@H]1CNC(=O)c1c(O)c(Cl)cc(Cl)c1OC
not listed: [9]
inactive: all other assays above

CC(C)(C)NCCNC(C)(C)C
not listed: [9]
inactive: all other assays above

OCCCC1CCCCC1
not listed: [9]
inactive: all other assays above

CCN1CCC[C@H]1CNC(=O)c1cc(S(N)(=O)=O)ccc1OC
inactive: all assays above

N=C(N)c1ccccc1
not listed: [8] | [9]
inactive: all other assays above

N=C(N)c1ccc(OCCCOc2ccc(C(=N)N)cc2)cc1
inactive: all assays above
